Inconclusive results are not listed. Calls of active or inactive are those of the source. Unless noted, the call rests on the fitted dose curve; in most records, active means well fitted curve in the direction sought with a large enough effect in the repeat runs; inconclusive means weak or mixed curves; inactive means flat fitted curve, though single readings scatter.
Tests used:
[1] = qHTS assay to test for compound auto fluorescence at 535 nm (green) in HEK293 cells (AID 720680)
[2] = qHTS assay to test for compound auto fluorescence at 460 nm (blue) in HEK293 cell free culture (AID 720681)
How it was run: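 Blue fluorescence (Ex 405/Em 460 nm, triamterene-equivalent) was read immediately after pin transfer of compound or DMSO into medium (DMEM, 10% FBS) without cells.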

[3] = qHTS assay to test for compound auto fluorescence at 590 nm (red) in HEK293 cell free culture (AID 720683)
How it was run: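 Red-channel autofluorescence of compounds in culture medium (DMEM, 10% FBS), no cells, measured at 540/590 nm. Rose Bengal sodium is the reference fluorophore for equivalence.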

[4] = qHTS assay to test for compound auto fluorescence at 590 nm (red) in HepG2 cell free culture (AID 720684)
How it was run: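 Steps: dispense MEM/10% FBS medium, no cells; pin compound or DMSO vehicle; read red channel, Ex/Em 540/590 nm. Output given as Rose Bengal sodium equivalents.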

[5] = qHTS assay to test for compound auto fluorescence at 535 nm (green) in HepG2 cell free culture (AID 720686)
[6] = qHTS assay to test for compound auto fluorescence at 460 nm (blue) in HepG2 cells (AID 720687)
How it was run: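 Blue-channel autofluorescence (Ex/Em 405/460 nm, triamterene-equivalent) was measured after 1 hr compound exposure at 37 C, 5% CO2. Cells were HepG2, plated overnight at 37 C in MEM plus 10% FBS.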

[7] = qHTS assay to test for compound auto fluorescence at 460 nm (blue) in HepG2 cell free culture (AID 720685)
How it was run: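 Compound (23 nL) or DMSO pinned into cell-free MEM with 10% FBS; blue fluorescence read at 405/460 nm excitation/emission, expressed as auto-fluorescence equivalency to triamterene.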

[8] = biological target: Glucocorticoid receptor (Homo sapiens) (UniProt P04150); test: qHTS assay to identify small molecule antagonists of the glucocorticoid receptor (GR) signaling pathway (AID 720692; active means well fitted inhibition curve with a large enough effect in the signal ratio in the repeat runs, not every such curve was filed as active; the % refers to the signal ratio)
How it was run: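 GR-bla HeLa cells (beta-lactamase reporter under glucocorticoid response element) were pre-plated 4 h at 37 C, treated with compounds plus 5 nM dexamethasone (final) for 18 h, then read by LiveBLAzer B/G FRET fluorescence after 2 h.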

[9] = biological target: Glucocorticoid receptor (Homo sapiens) (UniProt P04150); test: qHTS assay to identify small molecule agonists of the glucocorticoid receptor (GR) signaling pathway (AID 720691; active means well fitted activation curve with a large enough effect in the signal ratio in the repeat runs, not every such curve was filed as active; the % refers to the signal ratio)
How it was run: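 GR-bla HeLa cells (beta-lactamase reporter under glucocorticoid response element) were plated 4 h at 37 C/5% CO2, given compounds in DMSO, and incubated 18 h at 37 C. LiveBLAzer B/G FRET substrate was added for 2 h at room temperature, then fluorescence intensity read.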

Measured: Potency

Chain of Glucocorticoid receptor (Homo sapiens) (P04150 whole entry, looked up): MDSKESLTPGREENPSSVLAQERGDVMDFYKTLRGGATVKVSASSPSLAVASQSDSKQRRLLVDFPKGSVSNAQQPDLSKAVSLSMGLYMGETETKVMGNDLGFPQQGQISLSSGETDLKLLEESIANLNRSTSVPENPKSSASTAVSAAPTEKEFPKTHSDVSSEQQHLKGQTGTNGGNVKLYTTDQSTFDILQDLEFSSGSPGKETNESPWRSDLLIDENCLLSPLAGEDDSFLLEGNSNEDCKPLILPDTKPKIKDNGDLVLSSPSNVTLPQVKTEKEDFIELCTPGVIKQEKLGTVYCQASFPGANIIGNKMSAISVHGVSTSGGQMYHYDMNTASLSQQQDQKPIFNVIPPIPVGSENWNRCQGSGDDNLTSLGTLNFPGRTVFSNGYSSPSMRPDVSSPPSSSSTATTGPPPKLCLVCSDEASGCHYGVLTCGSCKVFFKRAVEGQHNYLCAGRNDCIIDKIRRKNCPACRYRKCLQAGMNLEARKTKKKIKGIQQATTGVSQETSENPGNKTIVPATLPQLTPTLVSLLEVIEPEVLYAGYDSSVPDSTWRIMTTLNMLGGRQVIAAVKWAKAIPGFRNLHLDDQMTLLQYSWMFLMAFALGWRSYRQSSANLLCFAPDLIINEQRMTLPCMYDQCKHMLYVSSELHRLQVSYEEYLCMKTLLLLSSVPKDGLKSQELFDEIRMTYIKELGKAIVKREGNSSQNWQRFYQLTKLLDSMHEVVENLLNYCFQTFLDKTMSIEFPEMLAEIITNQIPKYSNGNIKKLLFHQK

C[C@]12CCC(=O)C=C1CC[C@@H]1[C@@H]2[C@@H](O)C[C@@]2(C)[C@H]1CC[C@]2(O)C(=O)CO
inactive: [1] | [2] | [3] | [4] | [5] | [6]

O=C1c2ccccc2CCc2ccccc21
inactive: [1] | [2] | [3] | [4] | [5] | [6]

O=S(=O)(O)c1ccc(N=Nc2c(O)ccc3cc(S(=O)(=O)O)ccc23)cc1
inactive: [1] | [2] | [3] | [4] | [7] | [6] | [8]

O=C(O)c1ccccc1C(=O)O
inactive: [1] | [2] | [3] | [4] | [7] | [5] | [6] | [8]

Cc1ccc([N+](=O)[O-])cc1S(=O)(=O)O
inactive: [1] | [2] | [3] | [4] | [7] | [6] | [8]

CCCCCCO
inactive: [1] | [2] | [3] | [4] | [7] | [6] | [9] | [8]

CC(=O)OC1CC(C)OC(C)O1 (centres undefined)
inactive: [1] | [2] | [3] | [4] | [5] | [6] | [9] | [8]

CC(=O)c1ccc(O)cc1
inactive: [1] | [2] | [3] | [4] | [5] | [6] | [9] | [8]

CC(C)(C#N)c1cc(Cn2cncn2)cc(C(C)(C)C#N)c1
inactive: [1] | [2] | [3] | [4] | [7] | [5] | [6] | [9] | [8]

CC(C)CC(C)O (centres undefined)
inactive: [1] | [2] | [3] | [4] | [7] | [5] | [6]

CC(=O)OCc1ccccc1
inactive: [1] | [2] | [3] | [4] | [7] | [5] | [6] | [8]

COCCCN
inactive: [1] | [2] | [3] | [4] | [7] | [6] | [9] | [8]

CCOCCOCCOCCO
inactive: [1] | [2] | [3] | [4] | [7] | [5] | [6]

O=C1C(c2[nH]c3ccccc3c2O)=Nc2ccccc21
inactive: [1] | [2] | [3] | [4] | [5] | [6]

O=C1CCCC1
inactive: [1] | [2] | [3] | [4] | [5] | [6] | [9] | [8]

OCc1cccc(Oc2ccccc2)c1
inactive: [1] | [2] | [3] | [4] | [7] | [5] | [6]

CCOCC(=O)O
inactive: [1] | [2] | [3] | [4] | [7] | [6] | [9] | [8]

CC(C)OC(=O)COc1ccc(Cl)cc1Cl
inactive: [1] | [2] | [3] | [4] | [7] | [6] | [9] | [8]

Source: PubChem BioAssay (Tox21)
